Assay results taken from PubChem BioAssay (NCATS).
Several values for one entry are separate records, joined by “and”; a condition that tells them apart may be missing. Equal values may be shown once. Records with an inconclusive call do not appear. Activity calls are given as the source filed them. Unless noted, calls follow the shape of the dose curve; as a rule, active = well fitted curve in the direction sought with a large enough effect; inconclusive = small, poorly fitted or top-dose-only effect, or another doubt; inactive = no such curve, though single readings can be large; an effect the other way counts as inactive or inconclusive.

How the values were obtained:
UISO = assay: qHTS assay to identify novel small-molecules to repurpose for Merkel cell carcinoma treatment (AID 1296009); settings: MCC and control cell lines, CellTiter-Glo viability, 72 h; series mostly up to 46 µM; also: nearly all actives have a fitted effect of over 60% in size; also: potency is read from the fitted curve at half-maximal effect
Method in brief: (§1)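 qHTS format: cells treated with library compounds in DMSO across 8 (NPC) or 11 (MIPE) concentrations. Readout after 72 hr at 37 degree celsius was CellTiter-Glo luminescence.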

WaGa = assay: as above; settings: MCC and control cell lines, CellTiter-Glo viability, 72 h; series mostly up to 46 µM
Method in brief: as §1

C33A = assay: Primary qHTS to identify gynecologic anti-cancer compounds using libraries of approved drugs and bioactive compounds (AID 1345084); settings: Gynecologic cancer cell panel viability, ATPlite luminescence, 48 h; series mostly up to 57.5 µM; also: nearly all actives have a fitted effect of over 55% in size; also: potency is read from the fitted curve at half-maximal effect
Method in brief: (§2)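 Five-concentration response, 48 h; readout is ATP-driven luciferase luminescence.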

HeLa = assay: as above; settings: Gynecologic cancer cell panel viability, ATPlite luminescence, 48 h; series mostly up to 57.5 µM
Method in brief: as §2

Hek293T = assay: as above; settings: Gynecologic cancer cell panel viability, ATPlite luminescence, 48 h, control line for the selectivity index; series mostly up to 57.5 µM
Method in brief: as §2

OV90 = assay: as above; settings: Gynecologic cancer cell panel viability, ATPlite luminescence, 48 h; series mostly up to 57.5 µM
Method in brief: as §2

Tov112D = assay: as above; settings: Gynecologic cancer cell panel viability, ATPlite luminescence, 48 h; series mostly up to 57.5 µM
Method in brief: as §2

[1] = qHTS assay to identify inhibitors of the type 1 interferon - major histocompatibility complex class I in skeletal muscle: Counter screen cell viability and HiBit confirmation (AID 1347412); settings: iHSKM muscle cells + IFN-b, HiBiT or CellTiter-Glo, 24 h; also: potency is read from the fitted curve at half-maximal effect; nearly all actives have a fitted effect of over 60% in size
Method in brief: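 Luminescence read-out: Nano-Glo HiBiT lytic signal from C-terminally HiBiT-tagged HLA-B in CRISPR-edited human myoblasts, plus CellTiter Glo ATP as viability counter screen. IFN-beta 4.0 ng/ml; 24 hrs treatment at 37 C, 5% CO2.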

CASKI = assay: Primary qHTS to identify gynecologic anti-cancer compounds using libraries of approved drugs and bioactive compounds (AID 1345084); settings: Gynecologic cancer cell panel viability, ATPlite luminescence, 48 h; series mostly up to 57.5 µM; also: nearly all actives have a fitted effect of over 55% in size; also: potency is read from the fitted curve at half-maximal effect
Method in brief: as §2

Es-2 = assay: as above; settings: Gynecologic cancer cell panel viability, ATPlite luminescence, 48 h; series mostly up to 57.5 µM
Method in brief: as §2

JEG-3 = assay: as above; settings: Gynecologic cancer cell panel viability, ATPlite luminescence, 48 h; series mostly up to 57.5 µM
Method in brief: as §2

PA-1 = assay: as above; settings: Gynecologic cancer cell panel viability, ATPlite luminescence, 48 h; series mostly up to 57.5 µM
Method in brief: as §2

SKOV3 = assay: as above; settings: Gynecologic cancer cell panel viability, ATPlite luminescence, 48 h; series mostly up to 57.5 µM
Method in brief: as §2

Tov-21-G = assay: as above; settings: Gynecologic cancer cell panel viability, ATPlite luminescence, 48 h; series mostly up to 57.5 µM
Method in brief: as §2

[2] = Drug repurposing screens with cells derived from glioblastoma tumor samples (AID 1345199); settings: GBM patient neurospheres viability, ATP luminescence, 48 h; also: nearly all actives have a fitted effect of over 40% in size; also: potency is read from the fitted curve at half-maximal effect; as to activity, negative = cell killing: % is scaled to controls: 0 for no effect and ±100 for the full control effect
Method in brief: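 Four patient lines of CD133+ GBM neurospheres were screened at several concentrations; hits were retested in those lines plus three slower-growing GBM lines, using 48-hour treatment and ATP-based viability.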

[3] = qHTS assay for small molecule activators of the human pregnane X receptor (PXR) signaling pathway (AID 720659; call rule not given here; also: 0% is about no effect)
CAOV3 = assay: Primary qHTS to identify gynecologic anti-cancer compounds using libraries of approved drugs and bioactive compounds (AID 1345084); settings: Gynecologic cancer cell panel viability, ATPlite luminescence, 48 h; series mostly up to 57.5 µM; also: nearly all actives have a fitted effect of over 55% in size; also: potency is read from the fitted curve at half-maximal effect
Method in brief: as §2

[4] = molecular target: Nuclear receptor subfamily 1 group I member 2 (Rattus norvegicus) (UniProt Q9R1A7); assay: qHTS assay for small molecule activators of the rat pregnane X receptor (rPXR) signaling pathway (AID 651751; call rule not given here; also: 0% is about no effect); settings: rPXR reporter cells, luciferase (One-Glo), 24 h
[5] = at 45.9 µM (top of the series), tumour line B
[6] = at 45.9 µM (top of the series), tumour line D
[7] = at 46 µM (top of the series), tumour line A
[8] = at 46.1 µM (top of the series), tumour line C

Nuclear receptor subfamily 1 group I member 2 (Rattus norvegicus), sequence (Q9R1A7 whole entry, looked up): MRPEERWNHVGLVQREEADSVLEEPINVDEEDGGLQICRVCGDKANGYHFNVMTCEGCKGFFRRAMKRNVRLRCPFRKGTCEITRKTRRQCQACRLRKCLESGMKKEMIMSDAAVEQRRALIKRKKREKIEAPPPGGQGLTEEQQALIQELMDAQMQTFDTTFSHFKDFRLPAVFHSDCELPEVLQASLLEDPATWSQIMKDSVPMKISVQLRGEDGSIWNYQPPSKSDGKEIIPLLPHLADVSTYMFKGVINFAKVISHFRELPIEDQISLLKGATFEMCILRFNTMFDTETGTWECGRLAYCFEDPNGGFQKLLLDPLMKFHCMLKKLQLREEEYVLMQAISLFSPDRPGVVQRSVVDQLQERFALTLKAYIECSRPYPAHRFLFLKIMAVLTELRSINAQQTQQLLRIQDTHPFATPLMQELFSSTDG

C=C1C(=O)[C@@]23C(CC[C@@H]1[C@H]2O)[C@@]12CO[C@]3(O)[C@@H](O)[C@@H]1C(C)(C)CC[C@@H]2O (some centres not stated)
active: Potency (UISO) 14.8 µM | Potency (WaGa) 0.833 µM | Potency (C33A) 28.2 µM | Potency (Hek293T) 28.2 µM | Potency ([1]; HiBiT) 8.83 µM | Potency ([1]; Viability) 35.2 µM
inactive: Potency (HeLa) | Potency (OV90) | Potency (Tov112D)

NCCS
inactive: Potency (UISO) | Potency (WaGa) | Potency (C33A) | Potency (CASKI) | Potency (Es-2) | Potency (HeLa) | Potency (Hek293T) | Potency (JEG-3) | Potency (OV90) | Potency (PA-1) | Potency (SKOV3) | Potency (Tov-21-G) | Potency (Tov112D) | activity, negative = cell killing [2, 5] -3.94% and -12.1% | activity, negative = cell killing [2, 6] -6.82% and -13.2% | activity, negative = cell killing [2, 7] -8.15% and -11.3% | activity, negative = cell killing [2, 8] -12.7% and -9.68%

CC(C)(C)OC(=O)N[C@H]1CCCCCC=C[C@@H]2C[C@@]2(C(=O)NS(=O)(=O)C2CC2)NC(=O)[C@@H]2C[C@@H](OC(=O)N3Cc4cccc(F)c4C3)CN2C1=O
inactive: Potency (UISO) | Potency (WaGa) | Potency (C33A) | Potency (CASKI) | Potency (Es-2) | Potency (HeLa) | Potency (Hek293T) | Potency (JEG-3) | Potency (OV90) | Potency (PA-1) | Potency (SKOV3) | Potency (Tov-21-G) | Potency (Tov112D)

CN1CCN(CCOc2cc(OC3CCOCC3)c3c(Nc4c(Cl)ccc5c4OCO5)ncnc3c2)CC1
active: Potency (SKOV3) 3.55 µM | Potency (Tov-21-G) 2.24 µM
inactive: Potency (UISO) | Potency (WaGa) | Potency (Es-2) | Potency (HeLa) | Potency (Hek293T) | Potency (JEG-3) | Potency (Tov112D)

CN1C[C@H]2c3ccccc3Oc3ccc(Cl)cc3[C@@H]2C1
inactive: Potency (UISO) | Potency (WaGa) | Potency (C33A) | Potency (CASKI) | Potency (HeLa) | Potency (JEG-3) | Potency (PA-1) | Potency (Tov-21-G) | Potency (Tov112D) | activity, negative = cell killing [2, 5] -17.5%
active: Potency ([2]; tumour line A) 10 µM

CCn1cc(C(=O)O)c(=O)c2ccc(C)nc21
inactive: Potency (UISO) | Potency (WaGa) | Potency (C33A) | Potency (CASKI) | Potency (Es-2) | Potency (HeLa) | Potency (Hek293T) | Potency (JEG-3) | Potency (OV90) | Potency (SKOV3) | Potency (Tov-21-G) | Potency (Tov112D) | activity, negative = cell killing [2, 5] -0.634% | activity, negative = cell killing [2, 6] -3.73% | activity, negative = cell killing [2, 8] -15.1% | outcome [3]

COc1ccc(Cc2ccc(NC(N)=O)cc2)cc1-c1cccc(Cl)c1
inactive: Potency (UISO) | Potency (WaGa) | Potency (C33A) | Potency (CAOV3) | Potency (CASKI) | Potency (Es-2) | Potency (HeLa) | Potency (Hek293T) | Potency (JEG-3) | Potency (OV90) | Potency (PA-1) | Potency (SKOV3) | Potency (Tov-21-G) | Potency (Tov112D)

CCn1c(C(=O)N(C2CC2)C2CC2)cc2c3c(ncn3C)c(Nc3cc(C)n(C)n3)nc21
inactive: Potency (UISO) | Potency (WaGa) | Potency (C33A) | Potency (CASKI) | Potency (Es-2) | Potency (HeLa) | Potency (Hek293T) | Potency (JEG-3) | Potency (OV90) | Potency (PA-1) | Potency (SKOV3) | Potency (Tov-21-G) | Potency (Tov112D)

CCN1CCC[C@H]1CNC(=O)c1cc(S(N)(=O)=O)ccc1OC
inactive: Potency (UISO) | Potency (WaGa) | Potency (C33A) | Potency (CASKI) | Potency (Es-2) | Potency (HeLa) | Potency (Hek293T) | Potency (JEG-3) | Potency (OV90) | Potency (PA-1) | Potency (SKOV3) | Potency (Tov-21-G) | Potency (Tov112D) | activity, negative = cell killing [2, 5] 0.712% | activity, negative = cell killing [2, 6] -10.3% | activity, negative = cell killing [2, 7] -29.7% | activity, negative = cell killing [2, 8] 1.29%

CCN(CC)C(=O)c1ccc(O)c(OC)c1
inactive: Potency (UISO) | Potency (WaGa) | Potency (C33A) | Potency (CASKI) | Potency (Es-2) | Potency (HeLa) | Potency (Hek293T) | Potency (JEG-3) | Potency (OV90) | Potency (PA-1) | Potency (SKOV3) | Potency (Tov-21-G) | Potency (Tov112D) | activity, negative = cell killing ([2]; at 20 µM (top of the series), tumour line C) -17.1% | activity, negative = cell killing ([2]; at 21.2 µM (top of the series), tumour line B) -3.79% | activity, negative = cell killing ([2]; at 21.2 µM (top of the series), tumour line D) 8.85% | activity, negative = cell killing ([2]; at 21.3 µM (top of the series), tumour line A) -7.96% | activity, negative = cell killing [2, 5] -9.11% | activity, negative = cell killing [2, 6] 5.23% | activity, negative = cell killing [2, 7] -18.7% | activity, negative = cell killing [2, 8] -18.9%

O=C1NC(=O)C(c2ccccc2)(c2ccccc2)N1
inactive: Potency (UISO) | Potency (WaGa) | Potency (C33A) | Potency (CAOV3) | Potency (CASKI) | Potency (Es-2) | Potency (HeLa) | Potency (Hek293T) | Potency (JEG-3) | Potency (OV90) | Potency (PA-1) | Potency (SKOV3) | Potency (Tov-21-G) | Potency (Tov112D) | activity, negative = cell killing [2, 5] -5.12% | activity, negative = cell killing [2, 6] -12.9% | activity, negative = cell killing [2, 7] -29.6% | activity, negative = cell killing [2, 8] 10.5% | max response [4] -3.01% and 3.12% and 2.23%

COc1ccc2cc(-c3nc(-c4ccc(S(C)=O)cc4)[nH]c3-c3ccncc3)ccc2c1 (configuration not stated)
inactive: Potency (UISO) | Potency (WaGa) | Potency (C33A) | Potency (CAOV3) | Potency (CASKI) | Potency (Es-2) | Potency (HeLa) | Potency (Hek293T) | Potency (JEG-3) | Potency (OV90) | Potency (PA-1) | Potency (Tov-21-G) | Potency (Tov112D)
